# Among all 48,000 compounds or so, about 13,000 (27%) showed an effect of 50% or more. The list shows a part of the results.
# Tested on: Wolbachia pipientis
# Test: Anti-Wolbachia Cell-Based Screen
# Assay type: functional
# Design: scale not given: in the data most compounds retested in dose-response had high values
# Conditions: 5 µM
row,SMILES,Percent Effect [%]
1,Cc1cc(C(=O)N2CC[C@H](OCC3CC3)[C@@H]2Cc2cccnc2)no1,-4.828
2,CCn1ccnc1CN1CCN(c2ncnc3ccccc23)CC1,5.306
3,Cc1cc(C)nc(CN(C)c2nc(C3CCCC3)nc3c2cnn3C)c1,180.1
4,O=C(NCc1ccccn1)[C@@H]1COC[C@H]2CN(c3ncccn3)C[C@H]21.O=C(O)C(F)(F)F.O=C(O)C(F)(F)F,-2.042
5,Cc1noc(CN2CCN(CCS(C)(=O)=O)CC2)n1,-3.839
6,Oc1nc(-c2cnccn2)nc2c1CCN(Cc1ccccn1)C2,89.8
7,CCc1ccc(CN2C[C@@H](c3nc(C)no3)C[C@H]3OCC[C@H]32)o1.O=C(O)C(F)(F)F,3.351
8,CN(Cc1cccs1)C(=O)CS(=O)(=O)Cc1ccc(Cl)c(Cl)c1,0.1099
9,CC(=O)N1CCO[C@@H]2CN(S(=O)(=O)C3CC3)CC[C@@H]2C1,114.1
10,CN(C)C(=O)c1cccc(C2CNCCN2C)c1 (stereo not given),117.5
11,CN1C(=O)CO[C@H](c2ccc(NC(=O)Cc3cccs3)cc2)[C@H]1CO,-17.64
12,Cc1cnn(CC2CCCN2C(=O)c2ccc3[nH]c(=O)[nH]c3c2)c1 (stereo not given),143.3
13,CN(CCO)Cc1nnc(C2CCN(C(=O)C(C)(C)C)CC2)n1C,1.717
14,COC[C@@]12CCC[C@@H]1CN(C(=O)COc1ccccc1OC)C2,104.3
15,CCCN1C[C@H]2CC[C@@H]1CN(Cc1cccc(-n3cccn3)c1)C2,-7.313
16,CCc1cccc(C)c1NC(=O)c1ccccc1N(C)S(C)(=O)=O,89.09
17,CC(C)(C(=O)NCCC(=O)O)c1cccc(Br)c1,-20.92
18,CCC(CCN)n1ccc(C(F)(F)F)n1 (stereo not given),101
19,CC1CCC(O)(Cn2ncnc2-c2cccc(C#N)c2)CC1 (stereo not given),-11.33
20,COC(=O)CCCN(C)C(c1cccnc1)c1ccc(F)cc1F (stereo not given),-20.53
21,CSc1ccc(CN2CCCC3(CNC(=O)c4ccccc4O3)C2)cc1 (stereo not given),103.9
22,CCC(CO)N(Cc1ccco1)C(=O)c1ccccc1SC (stereo not given),-1.914

row,SMILES,Percent Effect [%]
1,Cc1nc(NC(=O)COCC2CC2)ccc1Br,-7.033
2,CC(O)CN1CCN(Cc2nnc(C3CC3)o2)CC1 (stereo not given),3.93
3,CCC1CN(C(=O)c2ccc(O)cn2)CCC(=O)N1Cc1ccccc1 (stereo not given),-29.96
4,NC(=O)c1ccc(S(=O)(=O)NC(=O)COc2ccc3c(c2)CCC3)cc1,-8.361
5,Cn1cccc1C(=O)N1C[C@@H]2CCN(c3cccnc3)C[C@@H]2C1.O=C(O)C(F)(F)F,-18.75
6,Cc1cccc(C2(NC(=O)CCN3C(=O)CCC3=O)CCCC2)c1,-3.276
7,CCC(=O)Nc1cc(Br)cnc1OCC(F)(F)F,-13.83
8,Cc1cccc(N(C)S(=O)(=O)c2cc(C(=O)O)cs2)c1C,-9.49
9,CCn1c(C)cc(C(=O)N2CCCC(n3ccnc3C)C2)c1C (stereo not given),101.9
10,COc1ccc(C(C)NCCC(N)=O)cc1F (stereo not given),53.8
11,Cc1cccc(-c2nccn2-c2cccc(CC(=O)O)c2)n1,-5.138
12,Cc1cc(C(=O)NC2CCN(c3ncccc3C#N)CC2)no1,-13.19
13,CC(C)Cc1ncc2c(n1)CN(c1cc(N3CCCC3)nc(N)n1)C2,-10.3
14,CN1CC(c2ccccc2)CC2(CCN(C(=O)c3ccccc3)CC2)C1 (stereo not given),1.137
15,CCOc1ncnc2c1CCN(S(=O)(=O)C1CC1)CC2,10.58
16,Cn1ncc2c1C(COCC1CC1)CN(Cc1cccnc1)C2 (stereo not given),-4.691
17,Cc1nc(-c2cccc(N3CCC(NC4CCSC4)CC3)c2)cs1 (stereo not given),-11.84
18,CCCS(=O)(=O)NCCn1ccc(-c2cccs2)n1,29.12
19,Cc1noc(C)c1CNCC1Cn2nncc2CO1.O=C(O)C(F)(F)F (stereo not given),106
20,COc1c(C2CCCN2Cc2cc(C)no2)c(C)nn1C (stereo not given),-10.58
21,Cc1noc(C2CCN(C(=O)CCNS(C)(=O)=O)CC2)n1,-0.9329
22,CCn1nc(C)c(CNC(=O)c2cn(CCC3CCCCN3)nn2)c1C (stereo not given),-6.64

row,SMILES,Percent Effect [%]
1,O=S(=O)(c1ccc(-c2nc3c([nH]2)CCNC3)cc1)N1CCCC1,-8.56
2,CCc1cnc(CN2C(=O)CC3(CCSC3)C2=O)o1 (stereo not given),-1.105
3,CN(C)CC(=O)N1CCc2sc(C(=O)N3CCOCC3)cc21,66.53
4,Cc1cn2c(n1)CCC(NC(=O)c1cc(C(C)C)no1)C2 (stereo not given),2.478
5,Cc1noc(C)c1CN1CCC(NC(=O)OC(C)(C)C)CC1,-1.462
6,O=C(C1CC12CCC2)N1CCC(n2cc(-c3ccsc3)nn2)CC1 (stereo not given),-51.66
7,CNC(=O)N1CCN(C(=O)C(C)C)CC2(CC(=O)N(C)C2)C1 (stereo not given),-13.05
8,Cc1cc(CSc2nc(=O)ccn2C(C)C)no1,-4.933
9,CC(=O)N1[C@H](Cn2cncn2)C[C@@H]2CN(Cc3ccccn3)CC[C@@H]21.O=C(O)C(F)(F)F.O=C(O)C(F)(F)F,10.04
10,COc1cccc(CN(C)Cc2nc3c(cnn3C)c(=O)[nH]2)c1OC,14.32
11,COc1ccc(C)cc1C(C)NC(=O)NCCCn1cncn1 (stereo not given),6.959
12,COc1cccc(CN(C)Cc2cc(C#N)ccc2F)c1OC,-16.49
13,Cn1ncc2cnn(CC(O)COc3cccc4[nH]ccc34)c2c1=O (stereo not given),26.41
14,CN(Cc1ccc(F)cc1)Cc1nc(-c2cnccn2)no1,-0.4176
15,C[C@@H]1CN(C(=O)CCCN2CCOCC2)CC[C@@]1(O)C1CCC1,-2.629
16,Cc1nc(N2CCOCC2)nc2c1CCN(Cc1cccnc1)CC2.O=C(O)C(F)(F)F,-14.62
17,CCn1cc(CN2CCCN(C(=O)c3ccc(C)nc3)CC2)cn1,109.5
18,CC(=O)Nc1ccc(Oc2ccc3c(c2)OCO3)nc1,99.6
19,O=C(Nc1ccc(-n2cccn2)c(F)c1)C1CCN(C(=O)C2CC2)CC1,-6.661
20,COc1cccc(CC(=O)N2CCCN(c3ccnc(C)c3)CC2)c1,-23.77
21,O=C(NCC1CCS(=O)(=O)C1)c1ccc(NC(=O)c2ccco2)cc1 (stereo not given),100.2
22,COCC(=O)N1CCC2(CCCN(Cc3cc(OC)ccc3F)C2)C1 (stereo not given),2.404

row,SMILES,Percent Effect [%]
1,CCC(=O)N1CCC[C@]2(C(=O)N(C)C)CN(c3ccccn3)C[C@@H]2C1.O=C(O)C(F)(F)F,98.59
2,Cc1nc(-c2ccc(S(=O)(=O)N3CCSC3)cc2)co1,-2.878
3,CC(C)N1CCN(C)CC(Cc2cc(N(C)C)ncn2)C1 (stereo not given),93.36
4,O=C(NCCCn1cccn1)N1CCCC1c1ccncc1 (stereo not given),20.68
5,CCCc1nc(CN2CCCC(Cn3cncn3)C2)no1 (stereo not given),15.71
6,Cc1ccc(C(=O)N2CCCc3c(c(=O)n(C)n3C)C2)o1,-7.196
7,Cc1ccoc1C(=O)N1C[C@@H]2COC[C@]2(CNS(C)(=O)=O)C1,15.9
8,C[S+]([O-])c1cccc(NC(=O)N(CCC#N)Cc2ccccn2)c1 (stereo not given),-5.424
9,Cc1cc(C)n(C2CCCN(C(=O)Cn3ccc(=O)n(C)c3=O)C2)n1 (stereo not given),5.694
10,Nc1cnc(-c2ccc(F)cc2Cl)cn1,2.9
11,O=C(c1ccc(-n2ccnn2)cc1)N(CC1CC1)c1cccnc1,-13.01
12,CSC(CNS(C)(=O)=O)c1cccc(Cl)c1 (stereo not given),9.109
13,O=C(c1cnn(-c2ccccc2)c1)N1CCN(c2cnccn2)CC1,-7.881
14,CCN1CCCC(CNC(=O)C2(c3cccc(Cl)c3)CC2)C1 (stereo not given),3.483
15,Cc1cc(=O)[nH]c(SC(C)C(=O)N2CCCN(C3CCCC3)CC2)n1 (stereo not given),-14.72
16,COc1cc(CN2C[C@@H]3CNC(=O)[C@H](C)[C@@H]3C2)cc(OC)c1,103.5
17,O=C(NC[C@H]1OC[C@@H](NC2COC2)[C@@H]1O)c1cccs1,4.392
18,Cc1noc(C2CN(CC(=O)NCC3CCCO3)C2)n1 (stereo not given),9.756
19,Cn1ccc(C(=O)NC2CCC23CCN(C(=O)c2ccncc2)CC3)c1.O=C(O)C(F)(F)F (stereo not given),-9.033
20,Cn1ccc(C(=O)N2CCCCC23CC(=O)N(Cc2ccccc2)C3)n1 (stereo not given),-1.004
21,Cc1ccccc1-c1ncc(CNCc2csc(C(C)C)n2)s1,-1.637
22,CN1CCN([C@@H]2CCN(Cc3cccc(-n4cccn4)c3)C[C@H]2O)CC1,-7.292

row,SMILES,Percent Effect [%]
1,CN(Cc1ccc(-n2cncn2)cc1)Cc1ncc[nH]1,-14.86
2,Cc1cc(C)n(NC(=O)c2ccccc2C)c(=O)c1,92.68
3,Cc1ncsc1C(=O)N1CCCN(Cc2cscn2)CC1,-2.478
4,O=C(NCc1ccoc1)NC1CCN(c2ncccn2)CC1,15.54
5,CCC(O)Cn1nc(CCSC)nc1-c1ccc2c(c1)OCCO2 (stereo not given),-7.02
6,COc1cc(CN(CCCN(C)C)Cc2ccccn2)cc2c1OCO2.O=C(O)CC(O)(CC(=O)O)C(=O)O,126.3
7,COc1ccccc1OCc1cc(C(=O)N2CCC(C(C)O)CC2)n[nH]1 (stereo not given),7.435
8,N#Cc1nccnc1NCCC1CCN(CC(F)(F)F)CC1,-10.09
9,CSc1ncccc1C(=O)N1C[C@H]2CC[C@@H]1CN(c1cnccn1)C2,-13.27
10,O=C(c1ccc(-c2ccccc2)[nH]c1=O)N1CCCn2ncnc21,1.123
11,O=C(NCc1nc(C2CC2)no1)N1CCOC(c2ccccc2F)C1 (stereo not given),3.199
12,CC(=O)N1CC[C@@]2(O)CCCC[C@H]2[C@@H]1c1ccccc1,132.1
13,Cc1nccn1CCC1CCN(C(=O)C2CC3(CCNCC3)CN2)CC1 (stereo not given),104.8
14,Cc1cc(CNC(=O)NC(C)c2ccccc2)no1 (stereo not given),-4.939
15,O=C(O)C(F)(F)F.O=C([C@@H]1COC[C@H]2CN(C3CCCC3)C[C@H]21)N1CCCO1,17.11
16,OCC1(CCOc2ccccc2)CCCN(c2ccc(Cl)cn2)C1 (stereo not given),19.44
17,CC(=O)N1N=C(c2cccs2)OC1C(=O)Nc1ccc(C)cc1 (stereo not given),119.7
18,CC(C(=O)Nc1cnn(CC(N)=O)c1)c1ccc(Cl)s1 (stereo not given),-7.657
19,CCOC(=O)CNC(=O)Cn1c(-c2ccoc2)nc(C)c1C,117
20,CCCNC(=O)CCNC(=O)c1ccccc1N1CCOCC1,6.654
21,O=C(O)C(F)(F)F.O=C(c1ccc(F)cc1)N1C[C@@H]2COC[C@]2(COc2cccnc2)C1,125.5
22,COCCN(C)C[C@@H]1CN(C(=O)c2ccc(SC)cc2)C[C@@H]1CO,113.3

# From ChEMBL document CHEMBL3988442, “University of Dundee, Small-Polar-MMV Screening Library” (2021)
